# Several values for one entry are separate records, joined by “and”; a condition that tells them apart may be missing. Equal values may be shown once. The panel holds about 79,000 compounds, 15% with a hit somewhere; the sample as a whole holds those more often. Some structures have more than one record in an assay (separate samples or runs), and their calls can disagree. Activity calls are given as the source filed them. Cut-off read from the data, not from the text of the source: active = growth inhibition above about 70%; inactive = the rest.
# Legend:
# [1] = NCI Yeast Anticancer Drug Screen. Data for the rad50 strain (AID 155);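 note: 0% = growth of vehicle-only cultures of the same strain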; conditions: S. cerevisiae rad50 strain growth inhibition, stronger effect = higher value
# How it was run: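 DNA repair mutant yeast, compound exposure, growth read-out; inhibition is taken relative to vehicle.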
# [2] = NCI Yeast Anticancer Drug Screen. Data for the mec2-1 strain (AID 157); conditions: S. cerevisiae mec2-1 strain, stronger effect = higher value
# How it was run: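 Strain: mec2-1 (DNA repair/cell cycle alteration). Compound exposure, then growth measured; inhibition expressed relative to vehicle.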
# [3] = NCI Yeast Anticancer Drug Screen. Data for the sgs1 mgt1 strain (AID 161);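 note: 0% = growth of cultures given vehicle only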; conditions: S. cerevisiae sgs1 mgt1 strain, stronger effect = higher value
# How it was run: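 Mutant yeast exposed to compound; growth scored against vehicle-only wells.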
# [4] = NCI Yeast Anticancer Drug Screen. Data for the cln2 rad14 strain (AID 165);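 note: 0% = growth equal to vehicle treated cultures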; conditions: S. cerevisiae cln2 rad14 strain, stronger effect = higher value
# How it was run: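 Compounds are applied to the cln2 rad14 yeast strain, and growth is then compared with that of vehicle-treated cultures to give inhibition.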
# [5] = NCI Yeast Anticancer Drug Screen. Data for the bub3 strain (AID 167); conditions: S. cerevisiae bub3 mutant strain, stronger effect = higher value
# How it was run: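 In this screen, a yeast mutant lacking normal mitotic checkpoint function is challenged with compound. Relative growth versus vehicle gives the inhibition value.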
# [6] = NCI Yeast Anticancer Drug Screen. Data for the mlh1 rad18 strain (AID 175); conditions: S. cerevisiae mlh1 rad18 strain growth inhibition, stronger effect = higher value
# How it was run: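 Read-out is yeast growth inhibition, calculated against vehicle-only controls. The compound was applied to a strain engineered with DNA damage repair alterations.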
# [7] = at 5.0 µM (retest, dose inferred, filed as 0.5)
# [8] = at 50.0 µM (retest, dose inferred, filed as 5.0)
SMILES,"growth inhibition [1, 7]","growth inhibition [1, 8]",growth inhibition ([1]; at 50.0 µM),"growth inhibition [2, 7]","growth inhibition [2, 8]",growth inhibition ([2]; at 50.0 µM),"growth inhibition [3, 7]","growth inhibition [3, 8]",growth inhibition ([3]; at 50.0 µM),"growth inhibition [4, 7]","growth inhibition [4, 8]",growth inhibition ([4]; at 50.0 µM),"growth inhibition [5, 7]","growth inhibition [5, 8]",growth inhibition ([5]; at 50.0 µM),"growth inhibition [6, 7]","growth inhibition [6, 8]",growth inhibition ([6]; at 50.0 µM)
O=C1c2ccccc2C(=O)c2cc(S(=O)(=O)O)ccc21,3% (inactive),27% (inactive),73% (active) and 25.7% (inactive),1% (inactive),26% (inactive),36.2% (inactive) and 36.1% (inactive),6% (inactive),42% (inactive),67.7% (inactive) and 37% (inactive),6% (inactive),30% (inactive),-26.8% (inactive) and 9.95% (inactive),0% (inactive),22% (inactive),67.3% (inactive) and 44.7% (inactive),7% (inactive),41% (inactive),77.7% (active) and 19.6% (inactive)
ClCCCN(CCCCl)c1ccc(C=Nc2cccc(Cl)c2)cc1,16% (inactive),89% (active),91.3% (active),-4% (inactive),8% (inactive),-1.2% (inactive),24% (inactive),90% (active),92.8% (active),8% (inactive),88% (active),86.2% (active),-4% (inactive),-14% (inactive),-13% (inactive),17% (inactive),89% (active),78.5% (active)
COc1ccccc1NC(=O)C(/C=N/C(=S)NCCNc1ccc(OC)c(OC)c1)=C(\C)O,1% (inactive),3% (inactive),9.7% (inactive),-55% (inactive),-10% (inactive),-2.25% (inactive),2% (inactive),-8% (inactive),16.4% (inactive),-22% (inactive),-14% (inactive),43.2% (inactive),2% (inactive),-27% (inactive),7.25% (inactive),10% (inactive),-2% (inactive),15.1% (inactive)
CCCc1cc(=O)oc2c3c(c4c(c12)OC(C)(C)CC4)O[C@@H](C)[C@H](C)[C@H]3O,8% (inactive),90% (active),-6.95% (inactive) and 80.1% (active),-20% (inactive),95% (active),-18.8% (inactive) and 90% (active),-1% (inactive),93% (active),3.65% (inactive) and 89.6% (active),21% (inactive),94% (active),10.9% (inactive) and 88.7% (active),0% (inactive),92% (active),16.3% (inactive) and 87.8% (active),-6% (inactive),93% (active),8.05% (inactive) and 85.9% (active)
BrC(c1cccc2ccccc12)c1cccc2ccccc12,23% (inactive),97% (active),95.5% (active),20% (inactive),97% (active),94.7% (active),1% (inactive),96% (active),94.8% (active),0% (inactive),94% (active),92.8% (active),-6% (inactive),96% (active),94.2% (active),18% (inactive),95% (active),95% (active)
Cc1ccc(C23C=CC(c4ccccc4)(C2)C2C(=O)OC(=O)C23)cc1 (stereo not drawn),86% (active),96% (active),98.5% (active),85% (active),97% (active),98.5% (active),81% (active),98% (active),98.6% (active),36% (inactive),97% (active),92.2% (active),85% (active),97% (active),98.7% (active),79% (active),97% (active),95.8% (active)
O=C1c2ccccc2C(=O)c2c(O)c(O)cc(O)c21,97% (active),97% (active),88.5% (active) and 11.4% (inactive),99% (active),98% (active),86.2% (active) and -3.5% (inactive),98% (active),97% (active),86% (active) and 14.2% (inactive),59% (inactive),95% (active),72.4% (active) and 9.2% (inactive),98% (active),97% (active),86.1% (active) and -9.1% (inactive),99% (active),97% (active),85.5% (active) and 25% (inactive)
COC(=O)c1nnn(-c2ccc(S(N)(=O)=O)cc2)c1N,-9% (inactive),-16% (inactive),36.6% (inactive),-4% (inactive),-10% (inactive),19.6% (inactive),-9% (inactive),-20% (inactive),53.5% (inactive),1% (inactive),1% (inactive),18.7% (inactive),-22% (inactive),-7% (inactive),-4.45% (inactive),-13% (inactive),-23% (inactive),64.9% (inactive)
Nc1nc(N)c2nc3c4ccccc4c4ccccc4c3nc2n1,2% (inactive),35% (inactive),56.5% (inactive),1% (inactive),30% (inactive),38.5% (inactive),0% (inactive),32% (inactive),21.7% (inactive),1% (inactive),3% (inactive),68.8% (inactive),7% (inactive),38% (inactive),74.5% (active),5% (inactive),44% (inactive),69.5% (inactive)
CC1(c2ccccc2)c2ccccc2N(c2ccccc2)C(=O)C1O (stereo not drawn),98% (active),100% (active),-2.35% (inactive) and 99.5% (active),98% (active),100% (active),7.75% (inactive) and 99.7% (active),97% (active),99% (active),8.35% (inactive) and 99.6% (active),96% (active),99% (active),1.8% (inactive) and 99.2% (active),97% (active),99% (active),-0.35% (inactive) and 99.7% (active),98% (active),99% (active),10.2% (inactive) and 99.4% (active)
C=CCc1c2c(ccc(=O)c1O)-c1c(cc(OC)c(OC)c1OC)CCC2NC(C)=O (stereo not drawn),-3% (inactive),94% (active),70.3% (active),4% (inactive),98% (active),60.5% (inactive),-20% (inactive),70% (active),64.6% (inactive),-12% (inactive),93% (active),72% (active),-13% (inactive),97% (active),53.3% (inactive),8% (inactive),97% (active),67% (inactive)
CC1(C)C(c2ccccc2)=Nc2ccccc21,0% (inactive),36% (inactive),34.1% (inactive),3% (inactive),89% (active),92.6% (active),-13% (inactive),61% (inactive),32.5% (inactive),-2% (inactive),62% (inactive),38% (inactive),9% (inactive),94% (active),96.7% (active),-5% (inactive),46% (inactive),86.2% (active)
O=S(=O)(O)c1ccc2cc(N=Nc3c(O)ccc4ccccc34)ccc2c1,9% (inactive),15% (inactive),19.9% (inactive),2% (inactive),12% (inactive),5.45% (inactive),7% (inactive),72% (active),75.3% (active),-7% (inactive),0% (inactive),33.4% (inactive),-2% (inactive),-21% (inactive),3.5% (inactive),2% (inactive),10% (inactive),34.9% (inactive)
O=S(c1cc(Br)ccc1O)c1cc(Br)ccc1O,31% (inactive),99% (active),99.3% (active),49% (inactive),100% (active),99.7% (active),69% (inactive),99% (active),99% (active),39% (inactive),99% (active),99.3% (active),23% (inactive),99% (active),99.3% (active),80% (active),100% (active),99.5% (active)
O=C1OC2=C(c3ccccc3)CCCC2C1=O (stereo not drawn),-1% (inactive),88% (active),83% (active) and -7.3% (inactive),3% (inactive),89% (active),78.5% (active) and 4.7% (inactive),1% (inactive),69% (inactive),93.8% (active) and -3.3% (inactive),-3% (inactive),94% (active),92.5% (active) and 0.1% (inactive),0% (inactive),93% (active),85.4% (active) and -6.2% (inactive),0% (inactive),93% (active),91.7% (active) and 3.8% (inactive)
CC12CCC3c4ccc(O)cc4CCC3C1CCC2S (stereo not drawn),-4% (inactive),96% (active),-7.35% (inactive) and 96.5% (active),-31% (inactive),97% (active),-1.65% (inactive) and 49.3% (inactive),-19% (inactive),97% (active),-2.95% (inactive) and 52.2% (inactive),-3% (inactive),96% (active),-5.3% (inactive) and 94.8% (active),-9% (inactive),97% (active),0.75% (inactive) and 98.1% (active),-26% (inactive),95% (active),-2.3% (inactive) and 96.3% (active)

# From PubChem BioAssay (NCI)
